From PubChem BioAssay
Active and inactive are the calls of the source.

Experiment: S. cerevisiae RM11-1a growth modifiers, primary screen, strain RM11-1a, OD600, basal, 24 h (AID 1177);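 further: cultures grown under basal conditions with no added stressor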
Settings: OD600, 24 h, higher = more signal, called active from +8 up or from −8 down
Further: test concentration not given here.

z-score, inactive:
O=C(c1ccccc1)N1C(=O)[C@]2(Cc3ccccc31)N=C(c1ccc(OCCCO)cc1)O[C@@H]2c1ccccc1 2.14
COc1ccc([Si](C)(C)[C@@H]2[C@@H](CCO)O[C@]3(C(=O)N(Cc4ccccc4)c4ccc(N5CCOC5=O)cc43)[C@H]2C)cc1 4.01
O=C1C2C=CC(C(O)c3ccco3)N(Nc3ccccc3F)C2C(=O)N1c1ccccc1 (configuration not stated) 0.101
CC(C)(C)OC(=O)COc1cccc(C(=O)CCN2CCOCC2)c1 -0.616
CS(=O)(=O)CCOC(=O)C1=CC(CCCO)=CC(c2ccc(CN3CCCC3)cc2)N(Cc2sc3ccccc3c2Cl)C=C1C(=O)OCCS(C)(=O)=O (configuration not stated) 0.34
COC(=O)[C@@]1(Cc2ccc(F)cc2)[C@H]2c3cc(C(=O)N(C)C)n(CCc4ccc(OC)c(Br)c4)c3C[C@H]2CN1C(=O)c1ccccc1 0.399
COc1ccc([Si](C)(C)[C@@H]2[C@@H](CC(=O)N3Cc4ccccc4C[C@H]3CO)O[C@]3(C(=O)N(Cc4ccc(N5C(=O)c6cccc7cccc5c67)cc4)c4ccccc43)[C@H]2C)cc1 1.15

Experiment: E. coli acrAB mutant growth effects, primary screen, E. coli filamentation inducers, strain DRC39, OD650, 24 h (AID 1178);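 further: growth measured as culture turbidity by optical density at 650 nm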
Settings: higher = more signal, called active from +8 up or from −8 down

z-score, inactive:
COc1cc2c(cc1O)C(C1CC1)N(Cc1cccc(OC(F)(F)F)c1)CC2 (configuration not stated) 0.213
C=CC[C@]1(C(=O)N2CCOCC2)COC(c2ccc(OCCCO)cc2)=N1 0.904
C=CC[C@]1(C(=O)N2CCCCC2)N=C(c2ccc(OCCCO)cc2)O[C@H]1c1ccccc1CN=[N+]=[N-] 0.552
COc1ccc(CCNC(=O)[C@@]2(Sc3ccc(C)cc3)CC(=O)N(Cc3ccccc3C(F)(F)F)[C@@H]2c2ccc(CO)cc2I)cc1 0.0424
O=C1N(CCS(=O)(=O)c2ccccc2)c2ccccc2[C@H]2OC(c3ccc(OCCCO)cc3)=N[C@@]12Cc1ccccc1 2.46
CCCCC[C@H]1OC[C@@]23C=C(Br)[C@@H](CC12)[C@@]1(CO1)C3=O (some centres not stated) -0.662
COC(=O)[C@@]1(Cc2ccc(OC)cc2)[C@H]2c3cc(C(=O)N(C)C)n(Cc4ccc(OC(F)(F)F)cc4)c3C[C@H]2CN1C(=O)c1ccccc1 -0.728
CCC#CCN(Cc1ccccc1Br)[C@H](/C=C/C1CC1)[C@@H](O)Cc1ccccc1 1.96
CC[C@@H]1O[Si](C(C)C)(C(C)C)c2c1cc(-c1cc(C)c(OC)c(C)c1)nc2-c1ccc(Oc2ccccc2)cc1 0.48
CCCNC(=O)[C@@]1(C)c2ccccc2C(=O)N(c2ccc(C)cn2)[C@H]1c1ccc(CO)cc1 -0.398
[N-]=[N+]=Nc1ccccc1[C@@H]1OC(c2ccc(OCCCO)cc2)=N[C@]1(Cc1ccccc1)C(=O)N1CCCCC1 0.241
COc1ccc([Si](C)(C)[C@@H]2[C@@H](CCO)O[C@]3(C(=O)N(Cc4ccccc4)c4ccc(N5C(=O)c6cccc7cccc5c67)cc43)[C@H]2C)cc1 2.16
COc1cccc(C)c1NC(=O)O[C@H]1[C@H](OC(=O)Nc2ccc3c(c2)OCO3)[C@@H](OC(=O)Nc2ccc3c(c2)OCO3)[C@@H](OC)O[C@@H]1CO 1.5
Cc1cc(C)c(C(O)C2C=CC3C(=O)N(c4ccccc4)C(=O)C3N2Nc2ccccc2F)c(C)c1 (configuration not stated) -0.47
CCCC1(C(=O)OC)C=C2C(=C(C)C(=O)C2C)CN1 (configuration not stated) -0.715
O=C(NCCN1CCOCC1)[C@@H]1c2ccccc2C(=O)N(Cc2ccccc2Cl)[C@H]1c1ccc(CO)cc1 0.447
C=C(/C(=C/C[C@H](OC(C)=O)c1ccc(CO)o1)c1cnc2ccccc2c1)C(C)C 0.307
CCOC(=O)C[C@H]1[C@H](OC(=O)Cc2ccc3c(c2)OCO3)[C@@H](NC(=O)c2ccc3ccccc3n2)c2cc(OCCCO)ccc2N1C(=O)c1ccc2ccccc2n1 2.08
[N-]=[N+]=Nc1ccccc1C[C@]1(C(=O)NCCN2CCOCC2)COC(c2ccc(OCCCO)cc2)=N1 0.947
COc1ccc(CCNC(=O)[C@@H]2c3ccccc3C(=O)N(C3CCCCC3)[C@H]2c2ccc(CO)cc2)cc1 -0.712
COCCOC(=O)N1C(=O)[C@@]2(c3ccccc31)[C@H](C(=O)NC[C@H](O)c1ccccc1)[C@H]1C(=O)O[C@H](c3ccccc3)[C@H](c3ccccc3)N1[C@@H]2c1ccc(O)cc1 -0.236
COC(=O)[C@]1(CCS(=O)(=O)c2ccccc2)N=C(c2ccc(OCCCO)cc2)O[C@@H]1c1ccccc1N=[N+]=[N-] 0.548
CC(C)C(CO)N1C(=O)[C@@H]2C3C(=O)OCCC/C=C\[C@H]3OC23C=CCN(c2ccc4ccccc4c2)C(=O)[C@@H]13 (some centres not stated) -0.275
CN1C2C=C(CCCO)C(C3C(=O)N(C(N)=O)C(=O)C32)C1C1CC1 (configuration not stated) -0.686
NCCCCCNC(=O)[C@@H]1C[C@@H]2C(=O)N[C@@H](CCCCN)C(=O)N2[C@@H]1c1ccc(O)cc1 -0.0253
CCCCCC1=C2CNC(C)(C(=O)OC)C=C2C(C)C1=O (configuration not stated) -0.814
COc1ccc(CCNC(=O)[C@@]2(c3ccc([N+](=O)[O-])cc3)CC(=O)N(C3CCCCC3)[C@@H]2c2ccc(CO)cc2)cc1 0.914
COCCOC(=O)N1C(=O)[C@@]2(c3cc(C#CCC(C(=O)OC)C(=O)OC)ccc31)[C@H](c1ccc(OCCO)cc1)N1[C@H](c3ccccc3)[C@H](c3ccccc3)OC(=O)[C@H]1[C@@H]2C(=O)N1CCc2cc(OC)c(OC)cc2C1 0.301
O=C(c1ccccc1)N1C(=O)[C@]2(Cc3ccccc31)N=C(c1ccc(OCCCO)cc1)O[C@@H]2c1ccccc1 -0.18
COc1ccc([Si](C)(C)[C@@H]2[C@@H](CCO)O[C@]3(C(=O)N(Cc4ccccc4)c4ccc(N5CCOC5=O)cc43)[C@H]2C)cc1 -0.957
O=C1C2C=CC(C(O)c3ccco3)N(Nc3ccccc3F)C2C(=O)N1c1ccccc1 (configuration not stated) -0.887
CC(C)(C)OC(=O)COc1cccc(C(=O)CCN2CCOCC2)c1 0.215
CS(=O)(=O)CCOC(=O)C1=CC(CCCO)=CC(c2ccc(CN3CCCC3)cc2)N(Cc2sc3ccccc3c2Cl)C=C1C(=O)OCCS(C)(=O)=O (configuration not stated) 0.285
COC(=O)[C@@]1(Cc2ccc(F)cc2)[C@H]2c3cc(C(=O)N(C)C)n(CCc4ccc(OC)c(Br)c4)c3C[C@H]2CN1C(=O)c1ccccc1 -0.893
COc1ccc([Si](C)(C)[C@@H]2[C@@H](CC(=O)N3Cc4ccccc4C[C@H]3CO)O[C@]3(C(=O)N(Cc4ccc(N5C(=O)c6cccc7cccc5c67)cc4)c4ccccc43)[C@H]2C)cc1 0.384
